Data on eight targets can be found in the supplement of paper PMC12819154, “High-throughput peptide-centric local stability assay extends protein–ligand identification to membrane proteins, tissues and bacteria” (Nature Structural & Molecular Biology, 2025).
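Also: lysate desalted by size exclusion to strip endogenous ATP, peptide intensities built from DIA-NN precursor signals, and peptides missing any value discarded before comparison.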

Chain of UniProt P37647 (P37647 whole entry): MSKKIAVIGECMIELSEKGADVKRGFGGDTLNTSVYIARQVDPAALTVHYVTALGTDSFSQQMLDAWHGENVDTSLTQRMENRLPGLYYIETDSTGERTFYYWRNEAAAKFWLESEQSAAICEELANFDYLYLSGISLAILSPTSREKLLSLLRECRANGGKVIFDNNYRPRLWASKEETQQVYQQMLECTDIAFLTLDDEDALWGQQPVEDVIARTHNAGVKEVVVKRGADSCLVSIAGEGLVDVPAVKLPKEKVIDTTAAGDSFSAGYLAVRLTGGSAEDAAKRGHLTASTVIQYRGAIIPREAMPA
Chain of UniProt P77316 (P77316 whole entry): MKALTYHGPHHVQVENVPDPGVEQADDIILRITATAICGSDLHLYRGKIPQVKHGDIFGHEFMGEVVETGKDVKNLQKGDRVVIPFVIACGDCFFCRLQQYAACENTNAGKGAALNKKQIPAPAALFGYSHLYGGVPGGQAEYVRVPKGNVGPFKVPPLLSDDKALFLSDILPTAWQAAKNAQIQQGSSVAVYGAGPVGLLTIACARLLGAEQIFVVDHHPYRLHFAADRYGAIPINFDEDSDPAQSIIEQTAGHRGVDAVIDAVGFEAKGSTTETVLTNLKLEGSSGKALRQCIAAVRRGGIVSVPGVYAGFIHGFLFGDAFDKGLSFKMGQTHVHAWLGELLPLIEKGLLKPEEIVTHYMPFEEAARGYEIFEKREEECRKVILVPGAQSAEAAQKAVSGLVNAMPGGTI
Chain of UniProt P08179 (P08179 whole entry): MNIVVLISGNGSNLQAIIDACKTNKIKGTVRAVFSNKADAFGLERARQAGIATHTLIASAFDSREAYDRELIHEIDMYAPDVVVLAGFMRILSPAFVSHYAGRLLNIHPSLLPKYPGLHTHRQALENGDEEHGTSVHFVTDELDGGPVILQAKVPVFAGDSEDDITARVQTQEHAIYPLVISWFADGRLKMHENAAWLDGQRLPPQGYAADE
Chain of UniProt P33919 (P33919 whole entry): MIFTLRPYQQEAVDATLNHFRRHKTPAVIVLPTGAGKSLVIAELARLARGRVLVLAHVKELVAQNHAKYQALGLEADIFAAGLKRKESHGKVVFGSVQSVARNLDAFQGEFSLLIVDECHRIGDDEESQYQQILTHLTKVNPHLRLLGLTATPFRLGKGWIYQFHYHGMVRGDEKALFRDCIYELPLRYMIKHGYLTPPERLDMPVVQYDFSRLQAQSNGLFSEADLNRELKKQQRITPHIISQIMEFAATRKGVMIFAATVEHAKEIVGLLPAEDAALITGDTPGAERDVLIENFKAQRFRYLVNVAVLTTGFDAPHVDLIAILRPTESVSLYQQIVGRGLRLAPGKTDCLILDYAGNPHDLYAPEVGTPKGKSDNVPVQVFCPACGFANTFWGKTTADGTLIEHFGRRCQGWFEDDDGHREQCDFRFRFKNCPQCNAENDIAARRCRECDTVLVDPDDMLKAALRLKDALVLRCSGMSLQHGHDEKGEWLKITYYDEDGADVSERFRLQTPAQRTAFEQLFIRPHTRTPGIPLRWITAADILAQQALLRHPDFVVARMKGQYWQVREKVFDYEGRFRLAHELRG
Chain of UniProt P37326 (P37326 whole entry): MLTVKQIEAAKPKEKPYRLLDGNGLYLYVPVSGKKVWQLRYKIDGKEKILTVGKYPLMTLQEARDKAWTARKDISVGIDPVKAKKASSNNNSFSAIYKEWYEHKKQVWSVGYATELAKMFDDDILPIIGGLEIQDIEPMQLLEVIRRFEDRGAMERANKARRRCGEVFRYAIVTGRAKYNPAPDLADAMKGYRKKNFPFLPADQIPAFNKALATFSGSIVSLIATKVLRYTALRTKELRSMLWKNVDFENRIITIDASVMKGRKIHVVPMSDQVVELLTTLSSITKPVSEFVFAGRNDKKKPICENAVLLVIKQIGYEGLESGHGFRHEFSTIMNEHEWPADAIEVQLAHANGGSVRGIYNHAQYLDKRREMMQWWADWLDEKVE
Chain of UniProt P25741 (P25741 whole entry): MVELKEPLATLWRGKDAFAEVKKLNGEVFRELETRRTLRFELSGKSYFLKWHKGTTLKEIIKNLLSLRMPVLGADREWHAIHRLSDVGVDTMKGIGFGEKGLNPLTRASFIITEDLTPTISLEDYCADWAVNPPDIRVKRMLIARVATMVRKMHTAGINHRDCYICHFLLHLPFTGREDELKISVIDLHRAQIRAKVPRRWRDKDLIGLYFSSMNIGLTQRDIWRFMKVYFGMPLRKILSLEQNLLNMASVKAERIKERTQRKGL
Chain of UniProt P76034 (P76034 whole entry): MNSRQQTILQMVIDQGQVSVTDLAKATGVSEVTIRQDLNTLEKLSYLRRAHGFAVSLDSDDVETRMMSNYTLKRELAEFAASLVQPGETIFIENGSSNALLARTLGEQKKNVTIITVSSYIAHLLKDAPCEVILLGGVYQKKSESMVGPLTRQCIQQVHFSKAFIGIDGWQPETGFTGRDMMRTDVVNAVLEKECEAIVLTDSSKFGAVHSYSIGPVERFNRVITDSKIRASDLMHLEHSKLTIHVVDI
Chain of UniProt P76542 (P76542 whole entry): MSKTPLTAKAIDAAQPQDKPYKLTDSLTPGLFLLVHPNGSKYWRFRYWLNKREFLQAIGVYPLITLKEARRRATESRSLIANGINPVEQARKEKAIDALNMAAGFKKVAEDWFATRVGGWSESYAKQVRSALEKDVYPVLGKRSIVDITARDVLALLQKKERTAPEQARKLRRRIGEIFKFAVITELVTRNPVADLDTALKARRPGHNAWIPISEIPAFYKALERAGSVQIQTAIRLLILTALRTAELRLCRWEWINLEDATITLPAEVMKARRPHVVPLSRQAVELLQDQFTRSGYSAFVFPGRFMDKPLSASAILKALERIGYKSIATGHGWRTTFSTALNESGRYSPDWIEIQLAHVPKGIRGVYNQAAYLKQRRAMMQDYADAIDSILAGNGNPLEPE

Compound in the test: Nc1ncnc2c1ncn2[C@@H]1O[C@H](COP(=O)(O)OP(=O)(O)OP(=O)(O)O)[C@@H](O)[C@H]1O [adenosine 5'-triphosphate]
In words: log2 fold change of tryptic peptide abundance, ligand vs vehicle (limited proteolysis) (log2 ratio); higher = more trypsin-susceptible (destabilized). As to conditions: ligand concentration: 5 mM; sample: E. coli desalted lysate; replicate design: treated before aliquoting. The protocol: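 HT-PELSA: desalted E. coli K-12 BW25113 lysate (with 12 mM MgCl2) incubated with 5 mM ATP (pH 7) or water for 30 min at 25 C, then a 4 min trypsin pulse at 22 C. Peptides were quantified by DIA-MS (4 replicates). Value is the peptide log2 fold change (treated/control); negative = stabilized. Scale: negative = ligand-stabilized region.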
In the case of “UniProt P76034 (peptide sequence: DAPCEVILLGGVYQKK, peptide start residue: 127)”, the log2 fold change was -0.81.

As to “UniProt P25741 (peptide sequence: LSDVGVDTMK, peptide start residue: 84)”, the log2 fold change was -0.922.

With “UniProt P33919 (peptide sequence: LLGLTATPFR, peptide start residue: 146)”, the log2 fold change is -1.8.

On to “UniProt P08179 (peptide sequence: MHENAAWLDGQR, peptide start residue: 191)”, for which the log2 fold change was -0.588.

In the case of “UniProt P37647 (peptide sequence: LTGGSAEDAAK, peptide start residue: 275)”, the log2 fold change was -1.34.

For “UniProt P77316 (peptide sequence: HGDIFGHEFMGEVVETGKDVK, peptide start residue: 54)”, the log2 fold change is -0.836.

Regarding “UniProt P76542 (peptide sequence: VAEDWFATR, peptide start residue: 108)”, the log2 fold change was -0.902.

For the target “UniProt P37326 (peptide sequence: YNPAPDLADAMK, peptide start residue: 179)”, the log2 fold change is -0.342.
